Assay results taken from PubChem BioAssay AID624330 (Southern Research Specialized Biocontainment Screening …, 2012).
The campaign covered roughly 340,000 compounds. About 2,100 (0.62%) were called active. The list is a sample of the results. Entries with a potency or affinity are not part of this list. A number with no mark means an inactive call.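 How the source made its calls: active means first-screen hits whose inhibition reached a set limit at any dose in the follow-up dose series; inconclusive means inhibition above the set first-screen limit but never retested; inactive means the rest.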

Target: Rac GTPase-activating protein 1 (Homo sapiens) (UniProt Q9H0H5)
Sequence (Q9H0H5 whole entry, looked up): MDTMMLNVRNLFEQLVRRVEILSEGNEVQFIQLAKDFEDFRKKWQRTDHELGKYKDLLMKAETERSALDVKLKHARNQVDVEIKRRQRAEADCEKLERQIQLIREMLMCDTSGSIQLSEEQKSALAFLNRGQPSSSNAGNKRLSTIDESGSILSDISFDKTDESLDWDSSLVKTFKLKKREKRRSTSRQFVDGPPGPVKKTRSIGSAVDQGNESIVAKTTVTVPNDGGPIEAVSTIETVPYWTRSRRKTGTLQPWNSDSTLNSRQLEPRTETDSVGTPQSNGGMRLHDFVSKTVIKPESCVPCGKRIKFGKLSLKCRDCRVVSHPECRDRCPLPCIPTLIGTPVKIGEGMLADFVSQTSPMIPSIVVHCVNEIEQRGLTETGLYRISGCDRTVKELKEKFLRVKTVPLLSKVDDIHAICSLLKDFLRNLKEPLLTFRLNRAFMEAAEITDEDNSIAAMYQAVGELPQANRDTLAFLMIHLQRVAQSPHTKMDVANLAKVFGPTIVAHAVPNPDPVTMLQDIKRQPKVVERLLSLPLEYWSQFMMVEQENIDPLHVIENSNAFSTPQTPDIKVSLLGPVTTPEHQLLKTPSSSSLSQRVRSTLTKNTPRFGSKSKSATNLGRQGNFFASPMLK
Experiment: MgcRacGAP GTPase-activating activity inhibitors, confirmation, biochemical, ADP Hunter fluorescence, primary and confirmatory (AID 624330);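 further: fluorescence reports GDP produced by GAP-driven GTP hydrolysis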
Details: MgcRacGAP-stimulated Rac1 GTP hydrolysis, at 30 µM, active compounds read high, GST-tagged Rac1 F28L mutant substrate

Row | SMILES | inhibition [%]
1 | C=CCNC(=O)c1n[nH]c2c1CC(C(C)(C)CC)CC2 (centres undefined) | 8.27
2 | CCN(Cc1ccccc1)C(=O)C1CCC(CNc2c(N3CCOCC3)c(=O)c2=O)CC1 (centres undefined) | 4.88
3 | C=CCN1CCN(C(=O)c2cc3c(s2)CCC(CC)C3)CC1 (centres undefined) | 5
4 | COCCn1c(SCC(=O)Nc2ccc3c(c2)OCCO3)nc2c(c1=O)SC(C)C2 (centres undefined) | 8.12
5 | CCN1C(=O)[C@H]2[C@@H](c3ccc(C)cc3)N3C(=O)N(c4ccc(OC)cc4)C(=O)[C@@]3(Cc3ccc(Cl)cc3)[C@H]2C1=O | -2.48
6 | C/C(CC(=O)Nc1ccc2c(c1)OCCO2)=N\NC(=O)c1ccc([N+](=O)[O-])cc1Cl | 9.05
7 | C/C(CC(=O)Nc1ccc(N(C)C)cc1)=N\NC(=O)c1ccc(Cl)cc1Cl | 21.9
8 | Cc1ccc(-c2cc(C(=O)Nc3ccc(S(=O)(=O)Nc4onc(C)c4C)cc3)[nH]n2)c(O)c1 | -1.18
9 | C#CCOCCOCCOCCNc1nc(N2CCOCC2)nc(N2CCN(C(=O)[C@H](Cc3ccc(O)cc3)n3cc([C@@H](N)C(C)CC)nn3)CC2)n1 (some centres undefined) | 8.21
10 | CCN(Cc1ccncc1)Cc1c(O)ccc2ccccc12 | 15.9
11 | COc1ccc(CN(C)Cc2c(O)ccc3ccccc23)cc1 | 9.58
12 | COc1cccc(CN(C)Cc2c(O)ccc3ccccc23)c1 | 3.54
13 | CN(C)Cc1c(O)ccc2ccccc12 | 7.54
14 | COc1ccc(/C(N)=N/OC(=O)Cc2cccs2)cc1 | 5.03
15 | CCOC(=O)C(N=Nc1nn[nH]n1)C(C)=O (centres undefined) | 14.3
16 | CC(=O)Nc1c(F)cc(Br)cc1F | 7.06
17 | COCCN(C(=O)c1ccccc1)c1nnc(-c2cccnc2)s1 | 3.74
18 | C=CCn1c(=O)/c(=C/c2ccc(Cl)cc2)s/c1=C(\C#N)c1nnc2n1CCCCC2 | 0.47
19 | C=CCn1c(=O)/c(=C/c2ccc(Cl)cc2)s/c1=C(/C#N)c1nnc2n1CCCCC2 | 3.92
20 | CN1CCN(Cc2nnc(-c3ccccc3)o2)CC1 | 7.8
21 | CC1=CC(C2CC(=O)N(c3ccc(C)cc3)C2=O)CC2C(=O)N(c3ccc(C)cc3)C(=O)C12 (centres undefined) | 1.51
22 | Cn1cc(Br)c(-c2cccc(N3C(=O)CC(C)(C)CC3=O)c2)n1 | 9.36
23 | Cc1cccc(-n2nc3c(c2NC(=O)CCCl)CSC3)c1 | 9.59
24 | Cc1ccc(-n2ncc(C(=O)Nc3cc(Cl)cc(Cl)c3)c2C2CCNCC2)cc1C | 10.4
25 | COc1ccc(CSc2nncn2N)cc1[N+](=O)[O-] | 2.61

Row | SMILES | inhibition [%]
26 | OCC1CCCN(C(=S)Nc2ccc(Oc3ccccc3)cc2)C1 (centres undefined) | 11.8
27 | CC(=O)c1ccc(NC(=S)N2CCCC(CO)C2)cc1 (centres undefined) | 9.07
28 | Cc1ccccc1NC(=O)c1cccc2c1C(=O)N(C1CCCCC1)C2 | 6.92
29 | COc1cc(Cc2nccc3cc(OC)c(OC)cc23)c(NC(C)=O)cc1OC | 8.79
30 | COc1cc(NC(=O)c2cnc(NCc3ccccc3)nc2C)cc(OC)c1OC | 10.3
31 | CCCC(=O)Nc1cc(OC)c(OC)cc1C(=O)O | 0.59
32 | COc1cc2ccc(NC(C)=O)cc2cc1OC | -17.4
33 | CCOC(=O)[C@@H]1[C@H]2COc3ccccc3[C@@H]2N2C(=O)N(c3cccc(Cl)c3)C(=O)[C@@]12C | 7.95
34 | O=C(CCC(=O)Nc1ccc(F)cc1)N/N=C/c1cccnc1 | 7.44
35 | Cc1ccnc(NS(=O)(=O)c2ccc(NC(=O)c3snnc3C)cc2)n1 | 15.1
36 | c1ccc2c(c1)CCN(CCCNc1nc3ccccc3n3cnnc13)C2 | 5.26
37 | COc1cc(C)nc(NS(=O)(=O)c2ccc(C)cc2)n1 | 5.36
38 | Cc1ccc(S(=O)(=O)Nc2nc(C)cc(NN)n2)cc1 | 0.61
39 | COC(=O)c1ccsc1NC(=O)c1ccc2c(c1)OCCO2 | 0.64
40 | O=C(CCCN=C1NS(=O)(=O)c2ccccc21)OCC(=O)c1ccc(F)cc1 | 3.32
41 | Cc1cc(C(F)F)nn1CC(=O)NCc1ccc(Cl)cc1Cl | 6.89
42 | COc1cc2[nH]c(=S)n(CCCN3CCOCC3)c(=O)c2cc1OC | 12.7
43 | CCCSc1nc2cc(OC)c(OC)cc2c(=N)n1CCCN1CCOCC1 | 20.6
44 | Fc1cc2[nH]c(=S)[nH]c2c(Br)c1N1CCSCC1 | 8.85
45 | O=C(N/N=C/c1cccc(F)c1)c1csc2c1CCCC2 | 11.6
46 | C/C(=N\NC(=O)c1csc2ccccc12)c1ccc(O)cc1 | 26.2
47 | O=C(N/N=C/c1ccccc1)c1cccc2ccccc12 | 7.64
48 | O=C(N/N=C/c1ccccc1O)c1cccc2ccccc12 | 11.8
49 | O=C(N/N=C/c1cccc(O)c1)c1csc2ccccc12 | -6.14
50 | Cc1ccc(/C=N/NC(=O)c2csc3c2CCCC3)cc1 | 7.82

Row | SMILES | inhibition [%]
51 | Cc1cc(S(=O)(=O)N2CC(=O)N(CCc3ccccc3)C(=O)C2)ccc1F | 12.6
52 | CCC(C)N(CCNC(=O)c1ccc2c(c1)NC(=O)c1ccccc1S2)C1CCCCC1 (centres undefined) | 3.06
53 | COc1ccc(C(=O)CN2C(=O)NC3(CCCc4ccccc43)C2=O)c(OC)c1 (centres undefined) | 2.84
54 | CN(C(=O)CSc1nnc(-c2cccc(F)c2)n1N)C1CCS(=O)(=O)C1 (centres undefined) | 3.77
55 | Cc1csc(=O)n1CC(=O)OCC(=O)c1c(N)n(CC(C)C)c(=O)n(C)c1=O | -0.27
56 | Cc1nc2ccccc2c(-c2ccccc2)c1CC(=O)O | 5.79
57 | Cc1nc2ccccc2n1CC(=O)c1ccccc1 | 15.2
58 | COc1ccccc1OCC(=O)NCC1CCCN(C(=O)c2cccc(C)c2)C1 (centres undefined) | 12.2
59 | CCN(CC)CCNc1ccc(CO)c2sc3ccccc3c(=O)c12 | 16.6
60 | CN(C)CCNC(=O)c1cc2sc3ccccc3c2s1 | 11.4
61 | Cc1cc(O)cc2c(=O)c3ccccc3sc12 | 8.36
62 | CN(C)CCNc1ccc(Cl)cc1[N+](=O)[O-] | -0.93
63 | CCN(CC)CCNc1ccc(CO)c2oc3ccccc3c(=O)c12 | 16.8
64 | COc1ccc2sc3ccccc3c(=O)c2c1OC | 2.12
65 | CCN(CC)CCNc1ccc(CO)c2oc3cc(Cl)ccc3c(=O)c12 | 4.45
66 | O=c1c2ccccc2sc2c(CO)ccc(NCCN3CCCCC3)c12 | 27.3
67 | Nn1c(SCC(=O)NCCC2=CCCCC2)nnc1C(F)(F)F | 9.95
68 | Cc1cccc(NC(=O)CSc2nnc(C)n2Cc2ccccc2)c1 | -8.45
69 | O=C(NCCc1nc(-c2ccccc2)cs1)c1ccc(Br)cc1 | -0.49
70 | CC(=O)N(Nc1ccccc1)c1ccccc1 | -0.89
71 | COc1ccc(C=C2C=C(C(C)(C)C)C(=O)C(C(C)(C)C)=C2)cc1OC | 15.6
72 | CC(=O)OCCCN1c2ccccc2Nc2nnc(-c3ccccc3)cc21 | 6.92
73 | CCCCc1ccc(NC(=O)c2ccc(N(C)S(C)(=O)=O)cc2)cc1 | -2.51
74 | CCN(CC)CCNc1cccc2sc3ccccc3c(=O)c12 | 19.4
75 | CCN(CC)CCNc1ccc(Cl)cc1[N+](=O)[O-] | 4.03

Row | SMILES | inhibition [%]
76 | C#CCOCCOCCOCCNc1nc(N2CCN(C(=O)[C@H]([C@@H](C)CC)n3cc(CCCN=C(N)N)nn3)CC2)nc(N2CCN(C(=O)[C@H](CCCCN)n3cc(CCC(=O)O)nn3)CC2)n1 | -4.54
77 | O=C(CCS(=O)(=O)c1ccc(F)cc1)Nc1ccc(N2CCN(Cc3ccccc3)CC2)cc1 | 3.53
78 | CCOc1ccc(CNc2ccc(N3CCN(Cc4ccccc4)CC3)cc2)cc1 | 30.8
79 | O=C(CN1CCN(Cc2ccc(F)cc2)CC1)NCc1ccccc1 | 9.4
80 | CC(=O)Nc1ccc(N2CCN(Cc3ccccc3)CC2)cc1 | 11.2
81 | Cc1ccc(NC(=O)c2ccccc2Cl)cc1-n1cnnn1 | 3.88
82 | CCOc1ccc(S(=O)(=O)NN2Cc3ccccc3C2=N)cc1 | 7.55
83 | COc1ccc(OC)c(S(=O)(=O)N(C)CC(=O)N2CCN(c3ccc(F)cc3)CC2)c1 | 5.44
84 | Cc1cc(C(=O)NC2CCCC2)on1 | 2.61
85 | COc1ccc2c(c1)C(=NNC(=O)c1ccccn1)c1cc(OC)ccc1-2 | 12.9
86 | CCOc1ccc2c(c1)C(=NNC(=O)c1ccccn1)c1cc(OCC)ccc1-2 | -24.9
87 | Cc1cc(C)n(C(=O)CNc2cccc(Cl)c2C)n1 | 5.52
88 | Cc1ccc(NC2(C#N)CCCC2)cc1 | 4.1
89 | N#CC1(Nc2ccc(Br)cc2)CCCC1 | 2.57
90 | COc1ccc(C(CNC(=O)c2ccc(S(=O)(=O)N(C)C)cc2)N2CCCC2)cc1 (centres undefined) | -5.33
91 | N#CC1(NC(=O)CSc2nnc3n2CCCCC3)CCCCC1 | 4.53
92 | CC(NC(=O)COC(=O)c1ccc(S(=O)(=O)N2CCOCC2)cc1)c1ccccc1 (centres undefined) | -3.85
93 | Cc1c(NC(=O)Cc2cccs2)cccc1[N+](=O)[O-] | 6.13
94 | Oc1cccc(/C=N/Nc2cc(N3CCOCC3)nc(N3CCOCC3)n2)c1 | 18.3
95 | Cc1cccc(/C=N/Nc2cc(N3CCOCC3)nc(N3CCOCC3)n2)c1 | -20.8
96 | CC(C)c1ccc(/C=N/Nc2cc(N3CCOCC3)nc(N3CCOCC3)n2)cc1 | 2.24
97 | Oc1ccccc1/C=N/Nc1cc(N2CCCC2)nc(N2CCCC2)n1 | -4.19
98 | Oc1ccc(/C=N/Nc2cc(N3CCCC3)nc(N3CCCC3)n2)cc1O | 23.7
99 | Oc1ccc(/C=N/Nc2cc(N3CCCC3)nc(N3CCCC3)n2)cc1 | 7.45
